The full data set covers some 7,900 targets. This sample favours those with a hit. About 0.6% of all pairs of compound and target were hits. Values without a mark were called inactive.

From the supplement of paper PMC10849652 come the findings set out here.

Chain of UniProt Q86UU1 (Q86UU1 whole entry, looked up): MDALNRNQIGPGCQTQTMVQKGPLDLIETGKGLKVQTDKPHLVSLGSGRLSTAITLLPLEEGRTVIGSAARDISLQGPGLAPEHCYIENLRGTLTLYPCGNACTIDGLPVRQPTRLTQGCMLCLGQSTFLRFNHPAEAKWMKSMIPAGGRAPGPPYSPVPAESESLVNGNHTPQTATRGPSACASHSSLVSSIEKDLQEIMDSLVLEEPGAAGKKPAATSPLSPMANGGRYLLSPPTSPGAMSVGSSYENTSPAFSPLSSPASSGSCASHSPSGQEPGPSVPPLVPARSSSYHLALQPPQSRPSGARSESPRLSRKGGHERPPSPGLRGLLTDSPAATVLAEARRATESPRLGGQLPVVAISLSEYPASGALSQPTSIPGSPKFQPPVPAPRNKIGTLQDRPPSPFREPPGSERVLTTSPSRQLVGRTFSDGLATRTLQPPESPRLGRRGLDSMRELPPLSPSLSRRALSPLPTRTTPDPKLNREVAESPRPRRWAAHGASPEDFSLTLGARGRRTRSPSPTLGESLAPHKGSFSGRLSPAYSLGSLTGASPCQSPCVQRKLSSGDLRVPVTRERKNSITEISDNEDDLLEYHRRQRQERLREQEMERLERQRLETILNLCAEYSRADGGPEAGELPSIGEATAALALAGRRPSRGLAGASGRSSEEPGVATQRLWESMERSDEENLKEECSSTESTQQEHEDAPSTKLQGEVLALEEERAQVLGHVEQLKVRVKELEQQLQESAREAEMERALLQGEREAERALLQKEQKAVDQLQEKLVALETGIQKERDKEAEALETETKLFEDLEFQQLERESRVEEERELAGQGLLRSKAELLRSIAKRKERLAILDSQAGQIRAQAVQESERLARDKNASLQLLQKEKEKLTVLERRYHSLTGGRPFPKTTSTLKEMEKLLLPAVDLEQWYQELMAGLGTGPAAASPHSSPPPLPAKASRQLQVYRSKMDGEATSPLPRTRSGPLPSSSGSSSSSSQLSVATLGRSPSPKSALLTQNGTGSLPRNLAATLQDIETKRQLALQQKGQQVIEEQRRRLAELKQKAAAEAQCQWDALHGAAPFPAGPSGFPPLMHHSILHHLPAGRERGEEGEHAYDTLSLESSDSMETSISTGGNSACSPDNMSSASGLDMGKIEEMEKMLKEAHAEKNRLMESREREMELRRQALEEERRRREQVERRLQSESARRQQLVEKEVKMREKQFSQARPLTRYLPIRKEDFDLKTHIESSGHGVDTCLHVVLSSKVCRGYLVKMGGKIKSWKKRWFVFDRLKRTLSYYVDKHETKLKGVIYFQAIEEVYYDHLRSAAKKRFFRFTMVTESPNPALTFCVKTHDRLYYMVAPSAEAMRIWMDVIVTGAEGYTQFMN
Chain of UniProt Q68D20 (Q68D20 whole entry, looked up): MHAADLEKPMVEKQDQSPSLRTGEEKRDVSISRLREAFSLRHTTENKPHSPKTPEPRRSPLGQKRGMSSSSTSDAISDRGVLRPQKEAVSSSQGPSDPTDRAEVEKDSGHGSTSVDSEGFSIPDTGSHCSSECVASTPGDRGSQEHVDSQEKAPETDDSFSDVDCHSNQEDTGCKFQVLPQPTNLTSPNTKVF
Chain of UniProt Q9UHX1 (Q9UHX1 whole entry, looked up): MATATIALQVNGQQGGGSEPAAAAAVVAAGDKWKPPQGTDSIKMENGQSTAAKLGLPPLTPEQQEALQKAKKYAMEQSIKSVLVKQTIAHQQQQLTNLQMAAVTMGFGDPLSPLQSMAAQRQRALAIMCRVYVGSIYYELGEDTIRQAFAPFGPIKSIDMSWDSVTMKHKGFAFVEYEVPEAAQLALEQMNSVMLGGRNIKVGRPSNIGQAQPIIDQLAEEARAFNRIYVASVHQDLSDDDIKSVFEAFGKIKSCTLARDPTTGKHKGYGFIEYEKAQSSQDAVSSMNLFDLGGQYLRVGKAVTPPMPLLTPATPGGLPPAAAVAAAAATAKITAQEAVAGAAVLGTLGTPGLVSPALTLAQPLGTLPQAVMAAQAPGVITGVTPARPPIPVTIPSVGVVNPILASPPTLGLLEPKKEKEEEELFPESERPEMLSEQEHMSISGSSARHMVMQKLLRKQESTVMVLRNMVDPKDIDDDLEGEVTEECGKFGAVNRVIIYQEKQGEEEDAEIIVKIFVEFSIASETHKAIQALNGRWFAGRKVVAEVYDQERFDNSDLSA
Chain of UniProt Q13362 (Q13362 whole entry, looked up): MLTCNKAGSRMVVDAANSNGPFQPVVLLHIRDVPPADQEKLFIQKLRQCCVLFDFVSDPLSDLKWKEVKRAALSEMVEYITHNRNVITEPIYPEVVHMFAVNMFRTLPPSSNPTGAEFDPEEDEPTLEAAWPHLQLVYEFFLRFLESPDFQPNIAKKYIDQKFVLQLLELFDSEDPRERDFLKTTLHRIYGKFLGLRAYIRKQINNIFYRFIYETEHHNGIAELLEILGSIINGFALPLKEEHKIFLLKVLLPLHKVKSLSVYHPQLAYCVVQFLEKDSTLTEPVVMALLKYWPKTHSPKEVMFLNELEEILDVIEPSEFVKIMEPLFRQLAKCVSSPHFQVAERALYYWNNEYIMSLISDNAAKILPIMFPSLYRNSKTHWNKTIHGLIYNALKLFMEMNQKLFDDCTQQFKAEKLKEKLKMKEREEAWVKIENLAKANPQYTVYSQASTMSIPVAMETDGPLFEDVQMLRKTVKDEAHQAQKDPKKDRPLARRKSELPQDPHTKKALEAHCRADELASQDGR
Chain of UniProt Q8N2W9 (Q8N2W9 whole entry, looked up): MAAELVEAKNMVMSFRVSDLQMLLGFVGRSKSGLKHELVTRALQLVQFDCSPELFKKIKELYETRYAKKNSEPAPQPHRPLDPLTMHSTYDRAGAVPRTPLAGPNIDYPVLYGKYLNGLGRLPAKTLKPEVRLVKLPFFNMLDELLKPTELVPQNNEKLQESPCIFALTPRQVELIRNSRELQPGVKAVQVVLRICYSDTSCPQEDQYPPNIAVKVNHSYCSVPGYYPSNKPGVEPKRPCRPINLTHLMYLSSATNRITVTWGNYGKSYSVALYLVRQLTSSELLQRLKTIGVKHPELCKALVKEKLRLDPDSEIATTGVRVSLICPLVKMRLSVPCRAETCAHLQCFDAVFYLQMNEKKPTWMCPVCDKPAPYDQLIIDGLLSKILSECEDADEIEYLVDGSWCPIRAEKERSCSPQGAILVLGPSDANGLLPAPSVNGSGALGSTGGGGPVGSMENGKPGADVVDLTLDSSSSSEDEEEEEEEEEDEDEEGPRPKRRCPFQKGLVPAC
Chain of UniProt Q14442 (Q14442 whole entry, looked up): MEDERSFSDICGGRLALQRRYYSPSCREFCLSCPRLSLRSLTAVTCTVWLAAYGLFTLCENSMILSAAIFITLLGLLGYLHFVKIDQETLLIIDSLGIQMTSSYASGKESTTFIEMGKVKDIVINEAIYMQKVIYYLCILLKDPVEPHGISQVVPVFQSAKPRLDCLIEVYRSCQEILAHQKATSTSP
Chain of UniProt P27815 (P27815 whole entry, looked up): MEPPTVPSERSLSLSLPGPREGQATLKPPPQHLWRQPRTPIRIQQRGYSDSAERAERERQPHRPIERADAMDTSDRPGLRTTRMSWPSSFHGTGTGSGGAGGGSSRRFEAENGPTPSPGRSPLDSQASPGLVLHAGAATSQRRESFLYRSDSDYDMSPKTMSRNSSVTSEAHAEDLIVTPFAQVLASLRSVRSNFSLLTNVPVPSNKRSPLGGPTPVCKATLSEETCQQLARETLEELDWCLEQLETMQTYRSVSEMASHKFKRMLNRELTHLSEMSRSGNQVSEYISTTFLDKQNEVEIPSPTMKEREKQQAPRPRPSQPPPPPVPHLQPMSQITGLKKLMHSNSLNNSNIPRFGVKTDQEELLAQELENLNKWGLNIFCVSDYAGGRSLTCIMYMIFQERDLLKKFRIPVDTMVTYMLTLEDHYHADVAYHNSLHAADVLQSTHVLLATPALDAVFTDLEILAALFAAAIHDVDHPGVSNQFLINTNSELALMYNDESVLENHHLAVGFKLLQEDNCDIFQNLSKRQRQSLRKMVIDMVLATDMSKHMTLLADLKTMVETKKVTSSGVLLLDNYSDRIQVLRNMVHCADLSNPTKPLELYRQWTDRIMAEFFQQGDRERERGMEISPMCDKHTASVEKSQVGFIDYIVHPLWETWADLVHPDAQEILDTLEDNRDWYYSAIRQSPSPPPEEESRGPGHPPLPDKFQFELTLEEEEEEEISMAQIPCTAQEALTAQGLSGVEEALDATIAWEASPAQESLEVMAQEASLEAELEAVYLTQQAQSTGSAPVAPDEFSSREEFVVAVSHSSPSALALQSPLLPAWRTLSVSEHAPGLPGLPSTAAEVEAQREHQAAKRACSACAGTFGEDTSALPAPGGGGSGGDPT
Chain of UniProt Q9NUJ7 (Q9NUJ7 whole entry, looked up): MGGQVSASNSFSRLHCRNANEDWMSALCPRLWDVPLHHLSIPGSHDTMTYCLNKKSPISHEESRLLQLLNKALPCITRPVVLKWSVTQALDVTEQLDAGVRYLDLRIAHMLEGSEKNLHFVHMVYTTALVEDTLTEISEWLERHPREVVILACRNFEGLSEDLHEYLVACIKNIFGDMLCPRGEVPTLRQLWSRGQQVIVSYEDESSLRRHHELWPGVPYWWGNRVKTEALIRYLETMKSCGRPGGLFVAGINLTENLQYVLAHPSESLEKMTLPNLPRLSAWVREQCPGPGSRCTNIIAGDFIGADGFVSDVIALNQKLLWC
Chain of UniProt P60484 (P60484 whole entry, looked up): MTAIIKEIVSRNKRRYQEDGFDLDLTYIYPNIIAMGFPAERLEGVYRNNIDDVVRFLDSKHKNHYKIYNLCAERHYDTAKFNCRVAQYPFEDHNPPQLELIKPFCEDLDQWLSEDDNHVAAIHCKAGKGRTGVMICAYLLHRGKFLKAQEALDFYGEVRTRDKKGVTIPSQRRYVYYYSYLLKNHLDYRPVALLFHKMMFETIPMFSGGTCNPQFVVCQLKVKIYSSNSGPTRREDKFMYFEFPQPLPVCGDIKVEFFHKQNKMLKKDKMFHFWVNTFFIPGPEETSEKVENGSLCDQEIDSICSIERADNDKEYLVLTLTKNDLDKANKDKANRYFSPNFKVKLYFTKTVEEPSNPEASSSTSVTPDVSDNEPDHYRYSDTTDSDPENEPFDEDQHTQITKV

Compound in the experiment: Cc1ccc(C(=O)N(CCCN)[C@@H](c2nc3cc(Cl)ccc3c(=O)n2Cc2ccccc2)C(C)C)cc1 [ispinesib]
Nature of the experiment: log2 fold change, soluble protein after heating vs DMSO (PISA); higher = thermal stabilisation; K562 cells, 10 uM, 30 min; active = over 0.2 and 3.5 SD of the protein, either way, in both replicates (recomputed). In a few lines:
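Values are thermal stability changes relative to control samples and are taken from duplicates. They are stated as log2 fold changes. Before quantification by TMTpro 16plex LC-MS/MS with equalised channel sums, K562 cells at 2×10^6 cells/mL were treated with 10 μM compound for 30 min, heated in aliquots for 3 min across 48°C-58°C, pooled, extracted in PBS with 0.5% NP-40 at 4°C, and centrifuged at 21,000xg for 90 min to give the soluble supernatant.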
As to PPP1R12C (UniProt Q9BZL4), the log2 fold change was -0.009.
The result for PCBP2 (UniProt F8VZX2) reads -0.124; that for PDE4A (UniProt P27815), -0.098; that for PSMA3 (UniProt H0YJ03), -0.213.
As for PHLDB1 isoform 2 (UniProt Q86UU1), the figure is -0.053; as for PKM isoform 2 (UniProt P14618), 0.016; as for PIGH (UniProt Q14442), 0.033.
For the target POLB (UniProt P06746), the log2 fold change was -0.1.
The result for PPP2R5C isoform 2 (UniProt Q13362) reads 0.023; that for PEX5 isoform 4 (UniProt P50542), -0.078.
The result for PTPA (UniProt A6PVN8) reads -0.04; that for PHRF1 (UniProt Q9P1Y6), -0.296.
As for PSD3 (UniProt Q9NYI0), the figure is -0.075; as for PIAS4 (UniProt Q8N2W9), -0.278.
As to PCF11 (UniProt O94913), the log2 fold change was -0.533.
On to PMS2CL (UniProt Q68D20), for which the log2 fold change is 0.105.
With POLR2E (UniProt P19388), the log2 fold change was -0.058.
The result for PSMA3 (UniProt G3V4X5) reads -0.081; that for PUF60 isoform 2 (UniProt Q9UHX1), 0.173; that for PTEN isoform 2 (UniProt P60484), 0.024.
The result for PLCXD1 (UniProt Q9NUJ7) reads -0.145.
